# D2 antag – D2 dopamine receptor (human) antagonism; P14416; HEK293 TREx D2 cells, calcium flux, dopamine EC80; inhibition, % at 10 µM; 340,000 tested, 2% active; in the data active = inhibition above about 30%; inactive = below that, where a call was filed; note: 0% is about no effect
# Target sequence (P14416 whole entry, looked up): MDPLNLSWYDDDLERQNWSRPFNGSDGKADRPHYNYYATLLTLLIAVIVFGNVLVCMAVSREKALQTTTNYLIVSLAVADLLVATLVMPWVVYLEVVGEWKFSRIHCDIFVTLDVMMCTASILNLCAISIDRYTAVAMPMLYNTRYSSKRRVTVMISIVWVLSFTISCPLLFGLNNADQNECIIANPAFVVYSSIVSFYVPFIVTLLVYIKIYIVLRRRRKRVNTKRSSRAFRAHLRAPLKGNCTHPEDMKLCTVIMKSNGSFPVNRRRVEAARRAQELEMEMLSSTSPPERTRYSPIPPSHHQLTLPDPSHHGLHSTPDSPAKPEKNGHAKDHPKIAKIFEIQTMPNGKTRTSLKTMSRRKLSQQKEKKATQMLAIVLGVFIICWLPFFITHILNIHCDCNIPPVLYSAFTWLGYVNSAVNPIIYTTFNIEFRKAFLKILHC
#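 Antagonism is scored as inhibition of an EC80 dopamine-evoked calcium signal in a force-coupled, tetracycline-inducible HEK293 T-REx D2 line, with compound present 180 s before agonist.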
# D2 PAM-1 – positively modulates the human D2 dopamine receptor allosterically. 340,000 tested, 0.34% active. AID 485347. HEK293 T-REx D2, calcium flux, EC20 dopamine potentiation. P14416. potentiation, % at 10 µM;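 active = potentiation over 3 SD above the plate norm, cut at about 30% in these data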; note: 0% is about no effect
#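 Tetracycline-induced HEK293 T-REx cells force-coupled to calcium signalling expressed D2; compounds were pin-added after a 10 s baseline, read kinetically 180 s, then an EC20 dopamine challenge followed with a further 180 s calcium read.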
# D2 ag-1 – agonists of human D2 dopamine receptor (beta-arrestin); P14416; DiscoveRx PathHunter D2 beta-arrestin, luminescence, 90 min; 100% = 57 uM dopamine signal; activation, % (no concentration beside the values); 360,000 tested, 0.084% active; AID 624465; in the data active = activation above about 40%; inconclusive = between about 15% and that limit
#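 DiscoveRx PathHunter D2 beta-arrestin cells (2,100/well) attached overnight, then compound-stimulated 90 min at 37 C in HBSS/10 mM HEPES/0.1% Tween-20 buffer; beta-galactosidase complementation read by luminescence after 1 h at ambient temperature. Dopamine 57 uM final (EC100) as control.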
# D2 PAM-2 – potentiates the human D2 dopamine receptor allosterically; P14416; DiscoveRx D2 beta-arrestin cells, luminescence, 90 min; 100% = 57 uM dopamine signal; potentiation, % (test concentration not listed); 360,000 tested, 0.23% active; AID 624464; in the data active = potentiation above about 50%; inconclusive = mostly about 30% to 49%
#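 PathHunter beta-arrestin assay in DiscoveRx D2 cells. Compounds were added with an EC20 of dopamine (50 nM final) for 90 min at 37 deg C. Luminescence was read 1 h after detection reagent, with 57 uM dopamine as the EC100 control.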
# D2 ag-2 – activates the human D2 dopamine receptor | P14416 | HEK293 T-REx D2 cells, calcium flux agonist mode | activation, % at 2 µM | 340,000 tested, 0.53% active | AID 485358;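 active = activation over 3 SD above normal in the single-dose calcium agonist read, cut at about 30% in these data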; note: 0% is about no effect
#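 Calcium-flux readout, 1 cycle/sec over 180 s following compound pin transfer, in inducible HEK293 Trex D2 cells (force-coupled); dopamine controls included. Positive calcium responses during this window marked compounds as potential agonists.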
# Numbers without * were called inactive; ? = inconclusive; . = not tested or not shown. Sampled rows, rich in hits. Any-hit rate of the full collection: about 2.4%.
SMILES,D2 antag,D2 PAM-1,D2 ag-1,D2 PAM-2,D2 ag-2
O=C(NCC(c1ccc(Cl)cc1)N1CCCCC1)c1ccccc1F (stereo unspecified),.,-18,.,.,-1
CN(C)CCCNc1oc(-c2ccccc2Cl)nc1S(=O)(=O)c1ccc(F)cc1,34*,-20,-3,-21,2
CSCCC(NC(=O)c1ccccc1)C(=O)NC1CC1 (stereo unspecified),11,-1,-3,-16,0
N/C(=N\OC(=O)c1cccc(Br)c1)c1ccc(Br)cc1,7,-5,13,100*,0
CCOc1ccc(OCCC(=O)Nc2cccc(S(=O)(=O)N3CCCC3)c2)cc1,7,2,2,-28,-1
CCCn1c(=O)c2sccc2n2c(CCCC(=O)NC3CCN(Cc4ccccc4)CC3)nnc12,-3,2,-18,-12,0
Cc1nc(NS(=O)(=O)c2ccccc2)sc1NC(=O)Nc1ccc(Cl)cc1,-18,-16,6,-3,1
COc1cc(NC(=S)N2CCN(c3ccccn3)CC2)cc(OC)c1OC,.,.,1,-4,.
O=S(=O)(c1ccsc1)N1CC=C(c2ccccc2)CC1,35*,-12,10,-5,36*
CCn1c(NCc2ccccn2)nc2c1c(=O)n(C)c(=O)n2C,1,63*,-1,13,0
COc1cc(C(C)=O)ccc1OCC(O)CN1CCN(c2ccccn2)CC1 (stereo unspecified),93*,-18,60*,23,78*
CN(C)CCCN1c2ccccc2CCc2ccccc21,60*,-29,-7,-38,-2
Cn1c(=O)oc2cc(S(=O)(=O)NCCC(=O)NCCc3ccc(Cl)cc3)ccc21,59*,-12,0,-25,0
COC(=O)Nc1nnc(Cc2ccccc2)s1,-9,7,-1,-7,-1
CCN(CC(N)=O)S(=O)(=O)c1ccc(F)cc1,6,-11,2,-2,1
Cc1c(C(=O)N(C)C)sc2c1c(=O)n(-c1ccc(Cl)c(Cl)c1)c(=O)n2CC(=O)Nc1cccc(C(F)(F)F)c1,.,-16,.,.,2
CCN(CC(=O)Nc1cc(Cl)ccc1C)C(=O)COc1cccc2c1OC(C)(C)C2,43*,-22,-3,-30,1
O=C(O)c1ccccc1-c1ccccc1C(=O)Nc1ccccc1,19,3,0,16,-1
O=C(c1ccc(Br)o1)N1CC=C(c2ccccc2)CC1,.,.,2,-13,.
NC(=O)c1ccc(NCc2ccco2)c([N+](=O)[O-])c1,35*,5,-4,-14,1
CN1CCN(CCC=C2c3ccccc3Sc3ccc(S(=O)(=O)N(C)C)cc32)CC1,77*,-17,1,-3,1
O=C(COc1ccccc1F)NC1CCN(Cc2ccccc2)CC1,48*,-15,-3,-25,0
COc1cc(OC)c(OC)cc1CN1CCN(c2ccccc2OC)CC1,70*,-15,1,-21,0
c1csc(C(c2nnnn2C2CCCC2)N2CCCC3(CCCCC3)C2)c1 (stereo unspecified),31*,7,0,-2,0
O=c1c2c([N+](=O)[O-])cc([N+](=O)[O-])cc2sn1Cc1ccccc1,.,.,-7,8,.
SMILES,D2 antag,D2 PAM-1,D2 ag-1,D2 PAM-2,D2 ag-2
O=C(Nc1cccnc1)c1cccc(S(=O)(=O)N2CCCCC2)c1,53*,-3,1,-1,1
CC(C)(C)OC(=O)N(CCc1ccccc1)Cc1cccc(OCc2cccc(NC(=O)c3ccccc3)c2)c1,.,.,-2,-8,.
O=C(N/N=C/c1ccccn1)C1CC1,32*,-19,-1,3,1
N/C(=N\OC(=O)c1ccccc1Cl)c1cccc([N+](=O)[O-])c1,-6,-6,60*,25,0
CCc1cccc(CC)c1-n1c(-c2cccnc2)n[nH]c1=S,66*,-9,0,-8,0
O=C(/C=C/c1cccc([N+](=O)[O-])c1)OC1CCCCC1=O (stereo unspecified),31*,1,-5,-4,2
CCCCn1c(N)c(N(CCC(C)C)C(=O)c2cccc(S(=O)(=O)N3CCN(C)CC3)c2)c(=O)[nH]c1=O,34*,-5,-5,-15,0
OC1(c2cccs2)CN(c2ccc(Br)cc2)C2=[N+]1CCCS2 (stereo unspecified),2,-19,-4,-17,6

# High-throughput results as filed in PubChem BioAssay.
